In PubChem BioAssay:
Some of the results follow. Active and inactive are the calls of the source.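 How the source made its calls, unless noted: active means inhibition reaching about 45% at 4 µM in either replicate (limit read from the data); inactive means the rest.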

Key:
[1] = PMA/ionomycin-induced NF-kB reporter inhibitors, Jurkat retest, confirmation, T-cell NF-kB inhibitor project, cell-based, luminescence, single concentration (AID 435020); conditions: Jurkat NF-kB luciferase, 16 h, at 4 µM, stronger effect = higher value;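 further: plate controls were PMA/ionomycin stimulated DMSO wells for no effect and unstimulated DMSO wells for full effect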
[2] = cytotoxicity in PPC-1 cells, confirmation, cytotoxicity control for TRAIL apoptosis potentiator project, cell-based, ATP content luminescence (AID 1447;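 active means reconfirmed compounds whose average cytotoxicity reaches 50% or more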;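 further: 0% = DMSO-treated cells and 100% = wells holding medium but no cells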); conditions: PPC-1 viability, ATPlite luminescence, overnight; at 5 µM; stronger effect = higher value
[3] = target: Tumor necrosis factor receptor superfamily member 10B (Homo sapiens) (UniProt O14763); assay: caspase-8 TRAIL sensitization, hit retest, confirmation, cell-based, NB7+caspase-8, with/without TRAIL, luminescence panel (AID 651596; in the data active means activity above about 50%); conditions: NB7 neuroblastoma + caspase-8, TRAIL sensitization, luminescence viability, with TRAIL, mean of runs, at 10 µM, stronger effect = higher value
Sequence of Tumor necrosis factor receptor superfamily member 10B (Homo sapiens) (O14763 whole entry, looked up): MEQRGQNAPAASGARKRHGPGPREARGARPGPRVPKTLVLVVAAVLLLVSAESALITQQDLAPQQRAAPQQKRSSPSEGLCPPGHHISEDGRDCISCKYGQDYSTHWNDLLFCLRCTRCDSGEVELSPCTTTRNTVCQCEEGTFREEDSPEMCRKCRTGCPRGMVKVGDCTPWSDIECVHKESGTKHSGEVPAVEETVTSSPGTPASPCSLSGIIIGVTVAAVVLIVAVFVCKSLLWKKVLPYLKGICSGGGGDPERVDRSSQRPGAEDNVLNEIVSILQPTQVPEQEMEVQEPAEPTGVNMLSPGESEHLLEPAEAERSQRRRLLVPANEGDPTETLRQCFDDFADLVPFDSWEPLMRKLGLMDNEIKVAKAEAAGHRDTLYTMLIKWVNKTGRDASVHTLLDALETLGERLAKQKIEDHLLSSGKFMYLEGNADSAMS

[4] = as above; conditions: NB7 neuroblastoma + caspase-8, without TRAIL, luminescence viability, without TRAIL, mean of runs, at 10 µM
[5] = target: Sentrin-specific protease 8 (Homo sapiens) (UniProt Q96LD8); assay: SENP8 protease inhibitors, retest, confirmation, biochemical, luminescence, single concentration (AID 488912;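 active means mean inhibition across replicates above about 50%, limit read from the data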); conditions: Recombinant SENP8, Z-RLRGG-aminoluciferin luminescence, 60 min; at 12.5 µM; stronger effect = higher value
Sequence of Sentrin-specific protease 8 (Homo sapiens) (Q96LD8 whole entry, looked up): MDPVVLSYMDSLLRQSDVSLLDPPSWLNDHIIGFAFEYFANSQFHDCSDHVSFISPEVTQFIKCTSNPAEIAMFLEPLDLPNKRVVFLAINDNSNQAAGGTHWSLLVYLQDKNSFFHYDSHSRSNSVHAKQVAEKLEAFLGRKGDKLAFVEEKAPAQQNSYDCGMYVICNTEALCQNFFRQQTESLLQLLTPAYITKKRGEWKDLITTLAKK

[6] = target: Sentrin-specific protease 6 (Homo sapiens) (UniProt Q9GZR1); assay: SENP6 protease inhibitors, confirmation, biochemical, luminescence, single concentration (AID 488915;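 active means mean inhibition above about 50% in the one-dose retest, limit read from the data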); conditions: recombinant SENP6, Z-RLRGG-aminoluciferin luminescence; at 12.5 µM; stronger effect = higher value
Sequence of Sentrin-specific protease 6 (Homo sapiens) (Q9GZR1 628-1112 limits assumed): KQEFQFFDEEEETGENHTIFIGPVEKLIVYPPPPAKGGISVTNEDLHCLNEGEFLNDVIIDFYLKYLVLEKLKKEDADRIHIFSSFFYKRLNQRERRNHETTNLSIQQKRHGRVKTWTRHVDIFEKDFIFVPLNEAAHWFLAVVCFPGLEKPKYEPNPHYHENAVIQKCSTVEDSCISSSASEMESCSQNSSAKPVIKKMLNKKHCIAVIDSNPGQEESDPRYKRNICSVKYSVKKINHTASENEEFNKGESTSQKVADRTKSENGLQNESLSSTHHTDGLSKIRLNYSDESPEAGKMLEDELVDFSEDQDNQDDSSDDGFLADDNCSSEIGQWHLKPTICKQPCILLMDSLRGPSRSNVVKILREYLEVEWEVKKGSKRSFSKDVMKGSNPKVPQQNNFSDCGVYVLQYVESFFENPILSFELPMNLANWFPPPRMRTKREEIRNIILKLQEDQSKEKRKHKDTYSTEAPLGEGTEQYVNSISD

[7] = target: Sentrin-specific protease 7 (Homo sapiens) (UniProt Q9BQF6); assay: SENP7 protease inhibitors, retest, confirmation, biochemical, luminescence, single concentration (AID 488917;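 active means mean inhibition above about 50% in the one-dose retest, limit read from the data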); conditions: recombinant SENP7, Z-RLRGG-aminoluciferin luminescence, 40 min; at 12.5 µM; stronger effect = higher value
Sequence of Sentrin-specific protease 7 (Homo sapiens) (Q9BQF6 706-1050 limits assumed): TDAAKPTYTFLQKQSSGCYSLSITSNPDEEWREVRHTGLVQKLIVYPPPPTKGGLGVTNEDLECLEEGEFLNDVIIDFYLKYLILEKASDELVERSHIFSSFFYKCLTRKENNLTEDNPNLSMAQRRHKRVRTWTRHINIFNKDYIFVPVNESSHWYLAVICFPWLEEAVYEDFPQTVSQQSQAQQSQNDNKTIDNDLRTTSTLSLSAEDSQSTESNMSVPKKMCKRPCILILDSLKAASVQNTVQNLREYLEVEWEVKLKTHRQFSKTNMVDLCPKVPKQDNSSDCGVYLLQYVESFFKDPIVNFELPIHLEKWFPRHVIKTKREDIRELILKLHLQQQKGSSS

Caspase-3 (Homo sapiens) = Caspase-3 (Homo sapiens) (UniProt P42574); assay: caspase-3 protease inhibitors, confirmation, selectivity assay for SENP inhibitor project, biochemical, single concentration (AID 488918;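 active means mean inhibition above about 50%, limit read from the data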;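 further: plate controls were enzyme with DMSO for no effect and wells without caspase-3 for full effect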); conditions: purified caspase-3, Z-DEVD-aminoluciferin luminescence, 60 min; at 12.5 µM; stronger effect = higher value
Sequence of Caspase-3 (Homo sapiens) (P42574 28-227 limits assumed): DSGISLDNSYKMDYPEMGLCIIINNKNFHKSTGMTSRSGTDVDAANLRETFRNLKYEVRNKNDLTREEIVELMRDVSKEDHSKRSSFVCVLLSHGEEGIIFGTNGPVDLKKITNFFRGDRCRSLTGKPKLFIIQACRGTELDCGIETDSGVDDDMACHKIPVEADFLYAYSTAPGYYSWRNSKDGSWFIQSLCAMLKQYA

[8] = luciferase luminescence interference by compounds, confirmation, artefact control for SENP inhibitor project, biochemical, single concentration, SENP8 reaction pre-completed (AID 488919;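 active means mean inhibition above about 50% when retested at one dose, limit read from the data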;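 further: plate controls were DMSO wells with completed reaction for no effect and substrate without enzyme for full effect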); conditions: Pre-incubated SENP8/Z-RLRGG-aminoluciferin, at 12.5 µM, stronger effect = higher value
[9] = Peg3 promoter reporter inhibitors, retest, confirmation, cell-based, HeLa, luciferase reporter, single concentration (AID 602417;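 active means at 20 µM dose, 40% or more inhibition averaged across four replicates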); conditions: HeLa PEG-Prom luciferase reporter, luminescence, overnight; at 20 µM; stronger effect = higher value
[10] = HIF-2a reporter inhibitor retest, confirmation, luminescence, 786-0 RCC cells (AID 651580;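 active means mean inhibition across four replicates of at least 40 percent at the single tested concentration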); conditions: HIF-2a luciferase reporter luminescence, overnight, at 18.8 µM, stronger effect = higher value
[11] = HIF-1a luciferase reporter signal reduction – MiaPaCa-2 cells, single concentration, counter-screen for HIF-2a inhibitor project, confirmation (AID 651589;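 active means mean inhibition of the reporter signal across four replicates at the single tested dose of 50% or more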); conditions: MiaPaCa-2 HIF-1a luciferase reporter, desferoxamine, overnight; at 18.8 µM; stronger effect = higher value
PEG-3 [12] = target: PEG-3 (UniProt Q6IN02); assay: Peg3 promoter luciferase inhibitors, potency, dose response, cell-based, HeLa, CREF/GAPDH counter-screen panel (AID 624167); conditions: CREF/GAPDH counter-screens; HeLa PEG-Prom luciferase reporter, overnight, run 1, dose range 1, at 100 µM (top of the series) unless noted
Sequence of PEG-3 (Q6IN02 whole entry, looked up): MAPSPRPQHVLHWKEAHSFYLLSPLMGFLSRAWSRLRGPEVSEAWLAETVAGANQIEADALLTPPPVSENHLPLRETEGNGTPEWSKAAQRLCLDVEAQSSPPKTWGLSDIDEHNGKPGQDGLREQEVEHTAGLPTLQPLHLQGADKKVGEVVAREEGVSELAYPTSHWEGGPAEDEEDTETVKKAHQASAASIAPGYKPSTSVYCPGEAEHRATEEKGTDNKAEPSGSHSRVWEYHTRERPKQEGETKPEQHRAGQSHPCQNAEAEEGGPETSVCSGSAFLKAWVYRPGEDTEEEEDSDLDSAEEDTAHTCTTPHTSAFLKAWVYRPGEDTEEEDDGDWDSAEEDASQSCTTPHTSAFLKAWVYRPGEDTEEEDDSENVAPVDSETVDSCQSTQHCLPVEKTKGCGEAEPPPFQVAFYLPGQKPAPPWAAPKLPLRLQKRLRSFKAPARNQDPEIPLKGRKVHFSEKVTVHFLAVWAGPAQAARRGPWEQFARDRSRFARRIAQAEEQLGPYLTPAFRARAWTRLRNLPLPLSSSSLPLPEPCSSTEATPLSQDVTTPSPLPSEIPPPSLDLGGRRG

PEG-3 [13] = target: PEG-3 (UniProt Q6IN02); assay: as above; conditions: CREF/GAPDH counter-screens; HeLa PEG-Prom luciferase reporter, overnight, run 2, dose range 1, at 100 µM (top of the series) unless noted
Rat fibroblasts (CREF) [14] = assay: as above; conditions: CREF/GAPDH counter-screens; run 1, dose range 1, at 100 µM (top of the series)
Rat fibroblasts (CREF) [15] = assay: as above; conditions: CREF/GAPDH counter-screens; run 2, dose range 1, at 100 µM (top of the series)
[16] = activators of apoptotic CHOP UPR arm, confirmation, cell-based, CHO-CHOP luciferase reporter, single concentration (AID 463112; in the data active means activation above about 33%;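 further: 0% = DMSO wells and 100% = tunicamycin 10 µg/mL wells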); conditions: CHO-CHOP cells, CHOP-luciferase reporter luminescence; at 10 µM; stronger effect = higher value; percent of tunicamycin response, DMSO as zero
[17] = target: Protein Mdm4 (Homo sapiens) + E3 ubiquitin-protein ligase Mdm2 (Homo sapiens) (UniProt O15151+Q00987); assay: retested Mdm2-MdmX interaction blockers, confirmation, cell-based, luminescence, single concentration, set 2 (AID 504601;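 active means mean inhibition of the luminescence signal across two replicates at or above 26 percent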); conditions: SaOS-2 split-luciferase Mdm2/MdmX complementation, at 8 µM, stronger effect = higher value
Sequence of Protein Mdm4 (Homo sapiens) + E3 ubiquitin-protein ligase Mdm2 (Homo sapiens) (O15151 whole entry, looked up): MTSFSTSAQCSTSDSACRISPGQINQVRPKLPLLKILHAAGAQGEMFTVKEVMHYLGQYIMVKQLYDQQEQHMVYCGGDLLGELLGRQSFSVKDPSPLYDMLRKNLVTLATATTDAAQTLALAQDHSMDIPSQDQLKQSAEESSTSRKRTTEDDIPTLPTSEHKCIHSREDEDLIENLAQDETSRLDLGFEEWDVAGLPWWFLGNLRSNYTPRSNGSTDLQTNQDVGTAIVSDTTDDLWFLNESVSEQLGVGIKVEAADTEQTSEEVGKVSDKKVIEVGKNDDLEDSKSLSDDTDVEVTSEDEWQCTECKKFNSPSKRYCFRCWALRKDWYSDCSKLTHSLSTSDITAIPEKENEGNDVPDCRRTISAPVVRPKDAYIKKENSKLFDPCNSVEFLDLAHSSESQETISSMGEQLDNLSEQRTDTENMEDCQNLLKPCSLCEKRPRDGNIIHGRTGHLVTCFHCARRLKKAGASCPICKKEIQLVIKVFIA
Sequence of Protein Mdm4 (Homo sapiens) + E3 ubiquitin-protein ligase Mdm2 (Homo sapiens) (Q00987 whole entry, looked up): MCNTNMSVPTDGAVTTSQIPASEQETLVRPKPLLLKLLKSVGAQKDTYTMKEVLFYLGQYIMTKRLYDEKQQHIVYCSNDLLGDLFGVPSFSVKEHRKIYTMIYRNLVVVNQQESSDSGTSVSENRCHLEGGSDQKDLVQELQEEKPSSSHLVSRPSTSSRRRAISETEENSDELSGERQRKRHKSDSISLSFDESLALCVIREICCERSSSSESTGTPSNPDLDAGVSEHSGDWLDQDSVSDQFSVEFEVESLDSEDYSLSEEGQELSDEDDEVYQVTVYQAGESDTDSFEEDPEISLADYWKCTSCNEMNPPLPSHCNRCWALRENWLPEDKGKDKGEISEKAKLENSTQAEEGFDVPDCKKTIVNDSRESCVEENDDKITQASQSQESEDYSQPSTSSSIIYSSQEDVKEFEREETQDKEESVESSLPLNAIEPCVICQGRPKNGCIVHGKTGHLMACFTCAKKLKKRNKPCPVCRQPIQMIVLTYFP

[18] = inhibition of Brca1/Bard1 split-luciferase complementation, confirmation, counter-screen for Mdm2/MdmX interaction inhibitor project, luminescence, single concentration (AID 504668; call rule not given here); conditions: Brca1/Bard1 bimolecular luciferase complementation counterscreen, at 8 µM, stronger effect = higher value

With `COc1ccc(C)c(Cn2c(-c3nonc3N)nc3ccccc32)c1` the inhibition [1] was 44.8% (inactive).

With `CC(C)Sc1ncnc2c1cnn2-c1ccccc1` the inhibition [1] was -138% (inactive).

For `COc1ccccc1NC(=O)C1=C(C)Nc2nc3ccccc3n2C1c1cccs1` (configuration not stated), the inhibition [1] was 42.7% (inactive).

In the case of `Cc1nc2cc(NC(=O)Nc3cccc(F)c3)ccc2n1C`, the cytotoxicity [2] is reported as 51.2% (active), the activity [3] is reported as 72.3% and the activity [4] is reported as 65.2%.

For `COc1cc(SC)ccc1C(=O)Nc1nc(C)cs1`, the cytotoxicity [2] was 95.8% (active), the inhibition [5] was 89.6% (active) and the inhibition [6] was 98.7% (active). The inhibition [7] was 100% (active), the inhibition (Caspase-3 (Homo sapiens)) was 95.3% (active) and the inhibition [8] was 46.2% (inactive). For the same molecule, the inhibition [9] was 83% (active), the inhibition [10] was 92.8% (active) and the inhibition [11] was 96.9% (active). For the same molecule, the inhibition (PEG-3 [12]) was 96.4%, the inhibition (PEG-3 [13]) was 95.2% and the inhibition (Rat fibroblasts (CREF) [14]) was 98.6%. For the same molecule, the inhibition (Rat fibroblasts (CREF) [15]) was 99.8%, the activity [3] was 98.2% and the activity [4] was 97.8%.

With `Cc1ccc(S(=O)(=O)C2(S(=O)(=O)c3ccc(C)cc3)CCCC2)cc1` the inhibition [1] was 24.9% (inactive).

With `Cc1ccc(-n2ncc3c2CC(C)(C)CC3NC(=O)Cc2c(C)noc2C)cc1` (configuration not stated) the inhibition [1] was -15.6% (inactive).

In the case of `O=C(NCCC1CCCCN1S(=O)(=O)c1cccs1)C(=O)Nc1ccc(F)cc1F` (configuration not stated), the inhibition [1] is reported as -3.5% (inactive).

For `O=C(COC(=O)c1ccc(F)cc1)NCC1COc2ccccc2O1` (configuration not stated), the inhibition [1] was 12.1% (inactive).

In the case of `CC[C@]1(O)CC2CN(CCc3c([nH]c4ccccc34)[C@@](C(=O)OC)(c3cc4c(cc3OC)N(C=O)[C@H]3[C@@](O)(C(=O)OC)[C@H](OC(C)=O)[C@]5(CC)C=CCN6CC[C@]43[C@@H]65)C2)C1` (some centres not stated), the inhibition [1] is reported as 62.8% (active).

In the case of `Cc1csc(SCC(=O)Nc2sccc2C#N)n1`, the inhibition [1] is reported as -98.6% (inactive), the inhibition [5] is reported as 93.1% (active) and the inhibition [6] is reported as 96.1% (active). The inhibition [7] was 101% (active), the inhibition (Caspase-3 (Homo sapiens)) was 97.1% (active) and the inhibition [8] was 94.4% (active).

For `O=C(Nc1ccc2sc3ccccc3c(=O)c2c1)c1ccccc1Cl`, the inhibition [1] was -104% (inactive), the inhibition [5] was 6.3% (inactive) and the inhibition [6] was 0% (inactive). The inhibition [7] was 13.5% (inactive), the inhibition (Caspase-3 (Homo sapiens)) was 24.3% (inactive) and the inhibition [8] was 4.3% (inactive).

In the case of `CC(=O)Nc1cccc(-c2csc(Nc3cccc(C)n3)n2)c1`, the inhibition [1] is reported as -67.1% (inactive), the inhibition [5] is reported as 6.1% (inactive) and the inhibition [6] is reported as 93.9% (active). The inhibition [7] was 102% (active), the inhibition (Caspase-3 (Homo sapiens)) was 75.7% (active) and the inhibition [8] was 94.2% (active).

For `COc1cc(NS(=O)(=O)c2ccc3ccccc3c2)c2ncccc2c1`, the inhibition [1] was 2.5% (inactive), the activation [16] was 689% (active) and the inhibition [9] was 43% (active).

In the case of `O=C(CCNC(=O)c1ccc(Br)cc1)Nc1cccc(S(=O)(=O)N2CCCCC2)c1`, the inhibition [1] is reported as 0.65% (inactive).

With `COc1ccc(Nc2nc(-c3ccccc3)cs2)cc1` the inhibition [1] was -140% (inactive), the inhibition [5] was 49.3% (inactive) and the inhibition [6] was 89.6% (active). The inhibition [7] was 100% (active), the inhibition (Caspase-3 (Homo sapiens)) was 83.7% (active) and the inhibition [8] was 53.8% (active).

For `CCCOc1ccc(C(=O)NCCc2ccccc2)cc1`, the inhibition [1] was -82% (inactive), the inhibition [5] was 13.2% (inactive) and the inhibition [6] was 62% (active). The inhibition [7] was 88.3% (active), the inhibition (Caspase-3 (Homo sapiens)) was 78% (active) and the inhibition [8] was -5.4% (inactive).

In the case of `Cc1noc(C)c1/C=N/Nc1ccc2ccccc2n1`, the inhibition [1] is reported as -102% (inactive), the inhibition [5] is reported as -12.5% (inactive) and the inhibition [6] is reported as -9% (inactive). For the same molecule, the inhibition [7] was 6.7% (inactive), the inhibition (Caspase-3 (Homo sapiens)) was 6.2% (inactive) and the inhibition [8] was -1.9% (inactive).

For `Cc1ccc(N/C=C/C(=O)c2ccccc2)cc1C`, the inhibition [1] was 3.3% (inactive), the inhibition [5] was 34.5% (inactive) and the inhibition [6] was 73.8% (active). The inhibition [7] was 91.5% (active), the inhibition (Caspase-3 (Homo sapiens)) was 78.6% (active) and the inhibition [8] was 13.8% (inactive).

With `CCn1c(/C=C/c2ccc([N+](=O)[O-])o2)nc2ccccc2c1=O` the inhibition [1] was 23.7% (inactive), the activation [16] was 14.3% (inactive) and the inhibition [10] was -36.9% (inactive). For the same molecule, the inhibition [11] was 105% (active).

For `Cc1cc(=O)oc2cc(OCC3CC(c4ccccc4Cl)=NO3)ccc12` (configuration not stated), the inhibition [1] was 54.6% (active).

For `COc1ccccc1N1CCN(C(=O)c2cc(=O)c3cc(C)cc(C)c3o2)CC1`, the inhibition [1] was 54% (active).

For `O=[N+]([O-])c1ccccc1S(=O)(=O)Nc1cccc2cccnc12`, the inhibition [1] was 33.1% (inactive), the activation [16] was 656% (active) and the inhibition [17] was 102% (active).

For `N#Cc1ccc(C2N=C(c3ccccc3)NO2)cc1` (configuration not stated), the inhibition [1] was -93.9% (inactive), the inhibition [5] was 24.2% (inactive) and the inhibition [6] was 9.2% (inactive). For the same molecule, the inhibition [7] was 22.5% (inactive), the inhibition (Caspase-3 (Homo sapiens)) was 13.1% (inactive) and the inhibition [8] was 2.1% (inactive).

For `Cc1c(/C=N\NC(=O)c2cc3ccccc3o2)c2ccccc2n1C`, the inhibition [1] was -0.3% (inactive).

With `C[C@@H]1C[C@@H]2O[C@H]2/C=C\C=C\C(=O)Cc2c(Cl)c(O)cc(O)c2C(=O)O1` the inhibition [1] was 96.4% (active), the activation [16] was 134% (active) and the inhibition [18] was 33.8% (active).

In the case of `O=C(Nc1ccc2c(c1)CCC2)c1ccc(Br)s1`, the inhibition [1] is reported as -177% (inactive), the inhibition [5] is reported as 44.7% (inactive) and the inhibition [6] is reported as 70.8% (active). The inhibition [7] was 73.3% (active), the inhibition (Caspase-3 (Homo sapiens)) was 47% (inactive) and the inhibition [8] was 24.2% (inactive).
